Experimental data reported in ChEMBL document CHEMBL3988442, “University of Dundee, Small-Polar-MMV Screening Library” (2021).
For part of these data: Results with a measured potency or affinity are listed apart.

How the values were obtained:
Parameters in all cases: scale not given: direction of the effect not stated beside the values
[1] = biological target: Protein translocase subunit SecA (Escherichia coli (strain K12)) (UniProt P10408); experiment: Assay to Identify E. coli SecA ATPase Inhibitors; type: functional; details: 30 µM
Sequence of Protein translocase subunit SecA (Escherichia coli (strain K12)) (P10408 whole entry): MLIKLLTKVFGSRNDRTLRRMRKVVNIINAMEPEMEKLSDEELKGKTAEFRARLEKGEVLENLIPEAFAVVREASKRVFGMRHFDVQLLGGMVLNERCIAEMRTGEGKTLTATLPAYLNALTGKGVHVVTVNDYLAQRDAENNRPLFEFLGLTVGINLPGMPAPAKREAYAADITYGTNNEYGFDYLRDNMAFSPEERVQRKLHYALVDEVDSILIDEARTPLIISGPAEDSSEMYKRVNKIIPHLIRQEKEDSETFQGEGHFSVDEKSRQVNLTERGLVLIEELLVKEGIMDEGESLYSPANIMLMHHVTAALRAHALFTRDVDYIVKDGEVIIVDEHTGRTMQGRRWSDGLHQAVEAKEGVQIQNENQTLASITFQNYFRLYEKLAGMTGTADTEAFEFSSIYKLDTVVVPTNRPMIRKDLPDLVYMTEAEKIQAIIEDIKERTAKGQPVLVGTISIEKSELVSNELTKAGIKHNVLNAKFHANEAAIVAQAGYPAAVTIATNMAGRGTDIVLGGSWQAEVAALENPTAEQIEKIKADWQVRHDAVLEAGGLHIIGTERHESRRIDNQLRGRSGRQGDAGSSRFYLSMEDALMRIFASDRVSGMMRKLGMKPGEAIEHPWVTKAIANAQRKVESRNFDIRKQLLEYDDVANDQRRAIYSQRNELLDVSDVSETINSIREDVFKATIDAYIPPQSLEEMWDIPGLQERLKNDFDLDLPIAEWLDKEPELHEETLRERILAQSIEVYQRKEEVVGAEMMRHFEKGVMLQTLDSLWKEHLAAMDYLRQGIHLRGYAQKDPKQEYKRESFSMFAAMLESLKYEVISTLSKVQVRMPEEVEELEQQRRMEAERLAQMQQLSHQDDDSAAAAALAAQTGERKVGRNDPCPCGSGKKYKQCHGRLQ

[2] = biological target: T1, Ubiquitin-activating enzyme e1, putative (Leishmania donovani (strain BPK282A1)) (UniProt E9BSI1); experiment: Leishmania donovani Ubiquitin Activating Enzyme (LdE1); type: functional; details: 30 µM
T1 sequence (whole entry): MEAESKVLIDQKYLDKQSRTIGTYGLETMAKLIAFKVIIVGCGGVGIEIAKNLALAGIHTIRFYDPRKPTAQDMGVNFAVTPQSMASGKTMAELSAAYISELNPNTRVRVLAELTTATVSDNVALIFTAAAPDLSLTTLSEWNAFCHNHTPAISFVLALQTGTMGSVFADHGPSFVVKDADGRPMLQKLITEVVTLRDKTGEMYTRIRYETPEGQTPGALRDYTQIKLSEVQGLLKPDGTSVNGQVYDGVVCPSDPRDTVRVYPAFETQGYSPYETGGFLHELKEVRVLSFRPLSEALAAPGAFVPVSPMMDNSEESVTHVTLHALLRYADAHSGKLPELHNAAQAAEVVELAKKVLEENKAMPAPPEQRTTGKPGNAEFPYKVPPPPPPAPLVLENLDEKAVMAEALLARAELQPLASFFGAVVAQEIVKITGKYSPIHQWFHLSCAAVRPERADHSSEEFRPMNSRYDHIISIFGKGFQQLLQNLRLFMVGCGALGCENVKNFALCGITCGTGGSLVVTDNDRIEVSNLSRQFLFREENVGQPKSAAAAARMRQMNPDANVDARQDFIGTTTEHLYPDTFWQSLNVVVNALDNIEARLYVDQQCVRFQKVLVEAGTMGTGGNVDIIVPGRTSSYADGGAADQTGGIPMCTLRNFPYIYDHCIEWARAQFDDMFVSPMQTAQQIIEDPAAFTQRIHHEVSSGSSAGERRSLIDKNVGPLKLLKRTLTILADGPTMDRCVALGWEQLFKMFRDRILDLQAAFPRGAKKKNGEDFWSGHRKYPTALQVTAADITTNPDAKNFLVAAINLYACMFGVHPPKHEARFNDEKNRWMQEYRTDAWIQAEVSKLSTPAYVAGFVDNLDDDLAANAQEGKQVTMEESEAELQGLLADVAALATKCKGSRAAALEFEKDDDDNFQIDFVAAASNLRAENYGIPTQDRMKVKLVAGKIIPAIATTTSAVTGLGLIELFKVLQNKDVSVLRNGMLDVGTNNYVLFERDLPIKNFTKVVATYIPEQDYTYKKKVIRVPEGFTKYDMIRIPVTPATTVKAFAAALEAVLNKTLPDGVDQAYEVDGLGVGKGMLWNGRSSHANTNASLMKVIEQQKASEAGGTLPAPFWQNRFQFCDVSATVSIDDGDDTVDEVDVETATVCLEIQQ

[3] = biological target: Sialic acid-binding Ig-like lectin 9 (Homo sapiens) (UniProt Q9Y336); experiment: Hs-Siglec9 ALPHAscreen SOP 20170721; details: 10 µM
Sequence of Sialic acid-binding Ig-like lectin 9 (Homo sapiens) (Q9Y336 whole entry): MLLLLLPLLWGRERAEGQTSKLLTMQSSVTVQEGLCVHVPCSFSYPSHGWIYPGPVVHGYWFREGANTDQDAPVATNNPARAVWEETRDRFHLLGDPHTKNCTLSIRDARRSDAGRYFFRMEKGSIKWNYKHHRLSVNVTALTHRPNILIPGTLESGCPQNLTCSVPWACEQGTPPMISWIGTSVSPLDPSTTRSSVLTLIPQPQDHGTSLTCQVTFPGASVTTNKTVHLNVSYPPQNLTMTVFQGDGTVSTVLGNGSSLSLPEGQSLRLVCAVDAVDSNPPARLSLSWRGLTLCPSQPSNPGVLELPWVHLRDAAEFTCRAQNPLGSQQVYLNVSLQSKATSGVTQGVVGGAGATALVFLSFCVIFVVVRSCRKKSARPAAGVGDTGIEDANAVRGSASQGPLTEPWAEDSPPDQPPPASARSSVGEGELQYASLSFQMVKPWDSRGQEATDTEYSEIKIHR

[4] = test system: Trypanosoma cruzi; experiment: Trypanosoma cruzi phosphomannomutase and mannose-1-phosphate guanylyltransferase assay; type: functional; details: 10 µM
[5] = biological target: T2, Arginase-2, mitochondrial (Homo sapiens) (UniProt P78540); experiment: in vitro enzyme assay to detect the production of urea directly proportional to the activity of Arginase II; type: functional; details: 33.3 µM; also: in the data most compounds retested in dose-response had high values
T2 sequence (whole entry): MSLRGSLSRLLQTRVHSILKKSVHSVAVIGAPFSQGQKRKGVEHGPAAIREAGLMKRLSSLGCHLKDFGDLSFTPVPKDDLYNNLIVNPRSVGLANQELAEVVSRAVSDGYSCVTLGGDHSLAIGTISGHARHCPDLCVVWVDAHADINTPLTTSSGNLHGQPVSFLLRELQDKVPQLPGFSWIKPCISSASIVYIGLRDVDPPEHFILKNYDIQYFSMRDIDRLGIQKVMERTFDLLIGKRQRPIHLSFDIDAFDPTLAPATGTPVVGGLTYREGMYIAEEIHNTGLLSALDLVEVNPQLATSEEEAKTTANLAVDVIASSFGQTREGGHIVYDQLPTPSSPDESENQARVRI

[6] = biological target: T3, Proteasome subunit beta (Trypanosoma cruzi) (UniProt O96673); experiment: Trypanosoma cruzi proteasome chymotrypsin-like activity (TcProtChymo) assay.; also: in the data most compounds retested in dose-response had high values; type: functional; details: 9.37 µM
T3 sequence (whole entry): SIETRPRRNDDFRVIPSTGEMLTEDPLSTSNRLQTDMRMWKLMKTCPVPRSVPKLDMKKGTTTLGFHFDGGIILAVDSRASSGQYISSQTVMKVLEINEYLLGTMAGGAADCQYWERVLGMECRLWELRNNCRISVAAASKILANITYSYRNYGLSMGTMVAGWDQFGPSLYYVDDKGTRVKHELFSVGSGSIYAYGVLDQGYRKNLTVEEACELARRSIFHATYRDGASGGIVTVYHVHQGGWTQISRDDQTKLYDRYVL

[7] = species on record: Homo sapiens; experiment: To identify inhibition of the IFN signalling (Jak-Stat) pathway via expression of an eGFP reporter gene under the control of an IFN-stimulated response element (ISRE) containing MxA promoter.; type: functional; details: 30 µM
[8] = biological target: T4, Tyrosyl-tRNA synthetase, putative (Trypanosoma cruzi (strain CL Brener)) (UniProt Q4DSP6); experiment: Trypanosoma cruzi tyrosyl tRNA synthetase (TcYRS) _High Tyrosine SOP; type: functional; details: 30 µM; also: in the data most compounds retested in dose-response had high values
T4 sequence (whole entry): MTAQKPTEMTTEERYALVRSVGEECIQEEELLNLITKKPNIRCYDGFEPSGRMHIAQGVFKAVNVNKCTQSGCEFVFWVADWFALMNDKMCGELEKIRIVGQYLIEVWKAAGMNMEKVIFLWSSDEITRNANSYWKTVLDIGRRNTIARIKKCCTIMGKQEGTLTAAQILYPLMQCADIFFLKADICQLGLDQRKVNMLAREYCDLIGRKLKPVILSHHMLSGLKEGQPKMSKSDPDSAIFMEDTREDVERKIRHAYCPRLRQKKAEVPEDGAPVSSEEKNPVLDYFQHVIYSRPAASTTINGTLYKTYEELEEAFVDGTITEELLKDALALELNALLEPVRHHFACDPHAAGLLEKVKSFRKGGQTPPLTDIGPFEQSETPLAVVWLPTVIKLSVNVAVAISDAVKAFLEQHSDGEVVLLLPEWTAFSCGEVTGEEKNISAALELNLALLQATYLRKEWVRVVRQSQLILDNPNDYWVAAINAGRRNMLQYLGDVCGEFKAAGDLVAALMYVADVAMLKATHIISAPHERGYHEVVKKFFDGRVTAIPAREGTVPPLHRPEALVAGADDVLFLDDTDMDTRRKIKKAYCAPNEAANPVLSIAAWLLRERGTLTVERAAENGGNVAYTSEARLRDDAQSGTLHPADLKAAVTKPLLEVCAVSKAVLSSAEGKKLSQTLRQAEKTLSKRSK

[9] = biological target: T4, Tyrosyl-tRNA synthetase, putative (Trypanosoma cruzi (strain CL Brener)); experiment: Trypanosoma cruzi tyrosyl tRNA synthetase (TcYRS) SOP; type: functional; details: 30 µM
[10] = biological target: Chromo domain-containing protein 1 (Saccharomyces cerevisiae (strain ATCC 204508 / S288c) (Baker's yeast)) (UniProt P32657); experiment: ScCHD-1 Enzyme Inhibition Assay; type: functional; details: 30 µM; also: in the data most compounds retested in dose-response had high values
Sequence of Chromo domain-containing protein 1 (Saccharomyces cerevisiae (strain ATCC 204508 / S288c) (Baker's yeast)) (P32657 whole entry, the tested form may be a part): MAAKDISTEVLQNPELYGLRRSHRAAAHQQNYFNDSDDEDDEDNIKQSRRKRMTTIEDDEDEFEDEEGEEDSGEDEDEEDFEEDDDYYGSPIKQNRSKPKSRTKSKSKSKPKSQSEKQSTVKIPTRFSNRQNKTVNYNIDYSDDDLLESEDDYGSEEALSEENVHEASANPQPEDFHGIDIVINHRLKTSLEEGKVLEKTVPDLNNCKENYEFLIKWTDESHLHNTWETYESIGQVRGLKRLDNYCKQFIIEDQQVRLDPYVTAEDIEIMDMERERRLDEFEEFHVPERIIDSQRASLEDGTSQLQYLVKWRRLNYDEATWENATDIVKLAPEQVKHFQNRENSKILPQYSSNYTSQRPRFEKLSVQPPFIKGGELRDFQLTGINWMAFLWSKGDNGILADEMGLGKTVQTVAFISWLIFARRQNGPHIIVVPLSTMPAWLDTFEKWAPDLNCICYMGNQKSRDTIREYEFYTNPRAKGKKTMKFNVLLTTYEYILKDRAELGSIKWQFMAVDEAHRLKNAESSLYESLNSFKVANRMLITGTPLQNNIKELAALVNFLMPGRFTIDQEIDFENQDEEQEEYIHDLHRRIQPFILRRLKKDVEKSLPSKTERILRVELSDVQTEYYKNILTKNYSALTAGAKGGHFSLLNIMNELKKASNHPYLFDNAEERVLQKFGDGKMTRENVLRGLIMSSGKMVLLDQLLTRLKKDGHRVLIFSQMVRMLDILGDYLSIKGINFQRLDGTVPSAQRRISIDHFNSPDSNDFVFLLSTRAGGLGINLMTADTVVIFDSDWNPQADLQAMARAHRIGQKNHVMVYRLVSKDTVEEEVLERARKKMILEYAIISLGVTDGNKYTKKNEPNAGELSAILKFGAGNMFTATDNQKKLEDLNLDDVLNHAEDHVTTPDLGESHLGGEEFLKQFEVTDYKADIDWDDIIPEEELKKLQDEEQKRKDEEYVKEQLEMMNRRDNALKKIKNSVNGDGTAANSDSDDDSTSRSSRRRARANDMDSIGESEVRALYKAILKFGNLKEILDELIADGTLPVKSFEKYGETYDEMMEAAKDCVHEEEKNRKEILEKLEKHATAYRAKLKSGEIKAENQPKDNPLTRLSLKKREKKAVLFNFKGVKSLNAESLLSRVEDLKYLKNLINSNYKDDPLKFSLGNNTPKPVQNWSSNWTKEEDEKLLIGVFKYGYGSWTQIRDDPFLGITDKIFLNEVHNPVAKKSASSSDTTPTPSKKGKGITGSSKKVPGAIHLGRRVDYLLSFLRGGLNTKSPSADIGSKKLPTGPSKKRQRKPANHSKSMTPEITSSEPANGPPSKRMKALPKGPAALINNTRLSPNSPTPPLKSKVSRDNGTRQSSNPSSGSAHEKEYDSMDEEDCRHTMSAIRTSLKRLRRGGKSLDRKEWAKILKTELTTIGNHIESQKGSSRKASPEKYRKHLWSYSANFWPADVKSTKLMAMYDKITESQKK

Structure (SMILES)	Percent Effect [1]	Percent Effect [2]	Percent Effect [3]	Percent Effect [4]	Percent Effect [5]	Percent Effect [6]	Percent Effect [7]	Percent Effect [8]	Percent Effect [9]	Percent Effect [10]
Cc1cnn(C(C)C2CC2)c1NC(=O)c1ccncc1 (stereo not given)	-9.84%	-5.41%	-2.58%	-1.26%	1.75%	5.82%	-1.9%	-1.6%	0%	-0.204%
Cc1cnn(CC2CCCN2C(=O)c2ccc(OC(C)C)nc2)c1 (stereo not given)	-0.574%	-2.56%	12.5%	0.657%	4.92%	-5.89%	-3.81%	-3.35%	1.21%	2.64%
Cc1ccc(S(=O)(=O)N2CCC3(CC(C(=O)NCC4CC4)=NO3)C2)cc1 (stereo not given)	-5.9%	6.49%	-4.73%	-4.38%	0%	18.3%	5.59%	1.58%	7.69%	-3.09%
Cn1cc(C(=O)N2CCCC(n3cccn3)C2)c2ccccc21 (stereo not given)	-1.25%	8%	-2.42%	-5.62%	7.09%	3.65%	9.06%	2.63%	5.13%	-11.9%
Cc1ccc(S(=O)(=O)N2CCOc3ccccc32)cc1C(=O)O	-0.902%	-5.13%	-13.7%	-1.03%	1.23%	11.5%	1.07%	-7.18%	6.02%	-6.35%
Cc1ccc2c(n1)N(Cc1cccnc1)CCN(C(=O)C1CCC1)C2	-1.28%	6.49%	-4.98%	-4.77%	7.29%	11.4%	16.9%	4.74%	7.69%	-6.47%
O=C(c1cccnc1)N1CCn2nnc(COc3cccnc3)c2C1	-4.23%	1.3%	-1.59%	-6.13%	4.45%	14%	-1.63%	7.89%	7.69%	2.46%
COCC(=O)N1CCC2(CCN(Cc3ccccn3)CC2)CC1	-4.25%	6.49%	6.7%	4.77%	11.7%	12.3%	-3.67%	1.58%	5.13%	15%
Cc1cncc(C(=O)N2Cc3ccccc3C3(CCN(C)CC3)C2)c1	0.817%	1.3%	-5.76%	-4.38%	4.05%	3.09%	-17%	-2.63%	-15.4%	-3.41%
O=C(Cc1csc(-c2nnc[nH]2)n1)N1CCCC1Cn1cccn1 (stereo not given)	-1.04%	8%	5.84%	-0.402%	-3.1%	8.74%	-1.78%	2.63%	5.13%	-9.48%
COc1ncc(CN2CC[C@@](C)(O)[C@H](Oc3cccc(F)c3)C2)cn1	-2.75%	9.33%	-0.132%	-2.76%	-1.33%	6.73%	8.72%	4.23%	10%	-23.1%
Cc1cccc(CN2C[C@@H]3CN(C(=O)[C@H]4CCCO4)C[C@@H]3C2=O)c1	-6.54%	24.7%	2.65%	3%	-2.28%	16.4%	5.56%	9.66%	20%	-6.96%
CCn1ccnc1CNCC1CCN(CC(O)c2ccccc2)CC1 (stereo not given)	-3.91%	-5.13%	-9.4%	5.92%	11.9%	-2.13%	4.15%	3.35%	6.02%	-1.13%
CN1CCOC(CNC(=O)CCCOc2ccccc2F)C1 (stereo not given)	-2.16%	12.8%	3.45%	1.6%	2.87%	18.5%	18.2%	10.1%	22.9%	-4.86%
O=C(c1ccno1)N1CCC2(CC1)C(=O)N(CC1CC1)c1ccccc12	-0.905%	-29.9%	-1.46%	-0.75%	3.2%	3%	5.14%	1.93%	0%	-3.48%
COc1cc(C(=O)N2CCCS2(=O)=O)cc(Cl)c1OC	-4.13%	24%	3.41%	-0.602%	-4.88%	9.07%	7.8%	4.74%	15.4%	-12.8%
Cc1nc(CN2CCN(Cc3nccn3C)CC2)no1	-4.99%	8%	-1.66%	3.21%	-1.77%	4.16%	11.1%	5.79%	15.4%	-11.3%
COCCOc1cccc(C(=O)N2CCCC(n3cccn3)C2)c1 (stereo not given)	-3.05%	2.6%	10.5%	-0.746%	-1.84%	2.28%	7.63%	0%	4.71%	3.61%
CN(Cc1ccccc1)CC(O)Cn1cnc2ccsc2c1=O (stereo not given)	-3.3%	5.13%	-3.73%	8.36%	-0.41%	1.62%	17.5%	0.478%	1.21%	3.76%
CC(C)(C)n1ncc2c1NC(=O)CC2c1ccccc1 (stereo not given)	-4.86%	5.41%	5.59%	2.23%	-3.15%	13.2%	12.2%	3.72%	14.6%	96%
CC(C)n1ccnc1C1CCN(C(=O)c2cc[nH]n2)CC1	-1.49%	8.11%	10.9%	5.53%	14.3%	13.2%	31.6%	7.98%	19.5%	-4.41%
O=S(=O)(c1ccccc1Cl)N1CCc2nc(C3CCNCC3)ncc2C1	-4.22%	1.33%	8.22%	3.75%	-1.33%	12.2%	34.8%	6.35%	12.5%	-26.2%
Cc1nc(C2CCCN(C(=O)CO)C2)cc(N2CCOCC2)n1 (stereo not given)	-7.77%	0%	22.8%	9.02%	-2.45%	13.7%	6.91%	3.72%	14.6%	-5.28%
Cc1ncccc1O[C@H]1CCN(C(=O)Cc2cccs2)CC[C@@H]1O	-5.37%	17.3%	6.84%	1.18%	-0.443%	10.8%	7.57%	6.35%	15%	-22.2%
NCc1cn(-c2ccccc2C(=O)NCc2ccccc2)cn1	-2.27%	14.7%	1.6%	-0.592%	1.33%	10.2%	26.2%	6.35%	15%	-23.1%
Cc1cnn(C(C)C2CC2)c1NC(=O)c1cnccn1 (stereo not given)	-5.04%	0%	0.592%	1.07%	0.35%	-1.03%	16.7%	1.6%	4.88%	2.37%
Cc1ncc2c(n1)CN(Cc1nc3ccccc3o1)CC2	-2.9%	8%	3.11%	4.02%	-2.22%	3.31%	-20.5%	25.8%	28.2%	-12.9%
